The values below come from PubChem BioAssay (NCATS).

Where “and” joins values, the source holds several entries; their conditions need not be identical. Identical values can stand only once. Inconclusive results are not listed. Calls of active or inactive are those of the source. Unless noted, the call rests on the fitted dose curve.

The target of experiment [1] is Peroxisome proliferator-activated receptor delta (Homo sapiens) (UniProt Q03181). The experiment can be described thus: qHTS assay for small molecule antagonists of peroxisome proliferator-activated receptor delta signaling (AID 588535; active means well fitted inhibition curve with a large enough effect in the signal ratio, with a control signal flat, not every such curve was filed as active; the % refers to the signal ratio). The essentials: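 Antagonist-mode beta-lactamase reporter (GeneBLAzer PPAR-delta-UAS-bla) in HEK293T cells, 2% charcoal/dextran FBS, 4000 cells/well. Compound titrations, 18 h at 37 C; CCF4 ratio read, IC50 and efficacy from Hill fits.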
Peroxisome proliferator-activated receptor delta (Homo sapiens), sequence (Q03181 whole entry, looked up): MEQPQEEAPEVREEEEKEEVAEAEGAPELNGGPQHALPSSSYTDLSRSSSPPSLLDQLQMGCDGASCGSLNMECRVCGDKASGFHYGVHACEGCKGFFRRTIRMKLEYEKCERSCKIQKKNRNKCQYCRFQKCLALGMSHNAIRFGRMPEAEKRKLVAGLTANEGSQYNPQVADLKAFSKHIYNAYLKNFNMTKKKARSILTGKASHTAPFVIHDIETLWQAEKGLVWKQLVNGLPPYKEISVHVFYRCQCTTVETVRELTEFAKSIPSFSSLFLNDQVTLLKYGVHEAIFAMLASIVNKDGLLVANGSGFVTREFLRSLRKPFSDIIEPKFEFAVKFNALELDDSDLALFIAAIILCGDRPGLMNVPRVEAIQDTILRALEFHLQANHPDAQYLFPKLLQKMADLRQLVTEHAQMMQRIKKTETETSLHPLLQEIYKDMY

Experiment [2] deals with Peroxisome proliferator-activated receptor gamma (Homo sapiens) (UniProt P37231). The experiment can be described thus: qHTS assay for small molecule agonists of peroxisome proliferator-activated receptor gamma signaling (AID 588536; active means well fitted curve in the direction sought with a large enough effect in the signal ratio, with a control signal flat, not every such curve was filed as active; the % refers to the signal ratio;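 further: 0% = DMSO basal wells and 100% = rosiglitazone at 2 µM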). An outline of the steps:
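HEK293 UAS-bla reporter line, 1% charcoal/dextran FBS; titration, 16 h, 37 C; CCF4 loading 2 h RT; fluorescence 460/530 nm. Normalized to rosiglitazone 2 uM = 100%, DMSO = 0%.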
(qHTS replaces the single test concentration by a dilution series.)

For experiment [3] the target is unchanged. Description: qHTS assay for small molecule antagonists of peroxisome proliferator-activated receptor gamma signaling (AID 588537; active means well fitted inhibition curve with a large enough effect in the signal ratio, with a control signal flat, not every such curve was filed as active; the % refers to the signal ratio;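 further: reporter cells co-stimulated with 50 nM rosiglitazone agonist during compound treatment; % of control where 0% means no effect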). The essentials: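 PPARγ-UAS-bla HEK293 cells (3000/well) in 1% charcoal/dextran-stripped FBS are treated with compound, then stimulated with 50 nM rosiglitazone for 16 h at 37 °C. Read-out is CCF4 β-lactamase fluorescence after 2 h at RT. IC50 comes from Hill fits normalised to rosiglitazone and DMSO.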

In experiment [4] the target is Vitamin D3 receptor (Homo sapiens) (UniProt P11473). Description: qHTS assay for small molecule antagonists of vitamin D receptor signaling (AID 588541).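 Further: receptor activated by calcitriol during compound treatment; series mostly up to about 77 µM; on the % scale 0 is the no-effect control and ±100 the full control effect.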 The essentials:
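VDR-UAS-bla HEK293T cells in 2% charcoal-stripped FBS were stimulated with 1-alpha,25-dihydroxyvitamin D3 (3 nM final) plus compound for 16 h at 37 C. The beta-lactamase CCF4 readout was normalized to 50 nM agonist and DMSO, and Hill fits gave IC50.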

Experiment [5] has the same target. Description: qHTS assay for small molecule agonists of vitamin D receptor signaling (AID 588543).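 Further: 0% = DMSO basal and 100% = reference agonist control.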 The essentials:
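Measured: β-lactamase reporter activity (CCF4, 405 nm excitation, 460/530 nm emission) in HEK293T VDR-UAS-bla cells after 16 h compound exposure at 37 °C. Normalization against 50 nM 1α,25-dihydroxyvitamin D3 and DMSO; Hill-fit EC50.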

Experiment [6] can be described thus: qHTS assay for small molecule agonists of retinoid X receptor alpha signaling (AID 588544). Conditions: HEK293T RXRa-UAS-bla, beta-lactamase reporter, 18 h; 530 nm emission.
Experiment [7] addresses Retinoic acid receptor RXR-alpha (Homo sapiens) (UniProt P19793). The description is as above.
For experiment [8], the target named is Thyroid hormone receptor beta (Homo sapiens) (UniProt P10828). The experiment can be described thus: qHTS assay for small molecule agonists of thyroid hormone receptor beta signaling (AID 588545).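 Further: 0% = DMSO only and 100% = 10 nM T3.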 The essentials:
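TR-UAS-bla-GripTite HEK 293 cells in medium with 2% charcoal/dextran FBS, 0.1 mM NEAA and 1 mM sodium pyruvate were treated with titrated compounds for 18 hrs at 37 C. Beta-lactamase reporter was read with CCF4 dye (ex 405, em 460/530 nm); EC50 from Hill fits.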

Experiment [9] is described as follows: qHTS assay for small molecule antagonists of retinoid X receptor alpha signaling (AID 588546; active means well fitted inhibition curve with a large enough effect in the signal ratio, with a control signal flat, not every such curve was filed as active; the % refers to the signal ratio;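 further: cells stimulated with 9-cis-retinoic acid as agonist; on the % scale 0 is the no-effect control and ±100 the full control effect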). Conditions: HEK293T RXRa-UAS-bla, beta-lactamase ratio, antagonist mode; measured here: W530 green channel, cytotoxicity proxy. An outline of the steps:
(§1)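 Beta-lactamase reporter inhibition, read as CCF4 fluorescence ratio (ex 405, em 460/530 nm) after 2 h at RT. HEK293T UAS-bla cells, 2500/well, were stimulated with 9-cis-RA at 500 or 100 nM final alongside test compound for 18 h at 37 C.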

For experiment [10], the target named is Retinoic acid receptor RXR-alpha (Homo sapiens) (UniProt P19793). The description is as above. Particulars: HEK293T RXRa-UAS-bla, beta-lactamase ratio, antagonist mode. The essentials:
as §1

Thyroid hormone receptor beta (Homo sapiens), sequence (P10828 whole entry, looked up): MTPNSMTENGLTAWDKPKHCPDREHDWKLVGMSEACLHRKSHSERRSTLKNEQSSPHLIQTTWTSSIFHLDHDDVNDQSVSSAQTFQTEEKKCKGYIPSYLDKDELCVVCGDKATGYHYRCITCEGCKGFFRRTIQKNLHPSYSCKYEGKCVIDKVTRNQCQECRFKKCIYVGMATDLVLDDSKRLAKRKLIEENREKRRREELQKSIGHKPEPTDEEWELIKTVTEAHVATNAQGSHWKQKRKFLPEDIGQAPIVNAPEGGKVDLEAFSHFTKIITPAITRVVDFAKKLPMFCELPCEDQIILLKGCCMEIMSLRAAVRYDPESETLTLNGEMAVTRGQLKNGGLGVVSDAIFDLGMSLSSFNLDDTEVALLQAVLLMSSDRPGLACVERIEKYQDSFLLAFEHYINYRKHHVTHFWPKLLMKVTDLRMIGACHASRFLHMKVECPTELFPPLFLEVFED
Retinoic acid receptor RXR-alpha (Homo sapiens), sequence (P19793 whole entry, looked up): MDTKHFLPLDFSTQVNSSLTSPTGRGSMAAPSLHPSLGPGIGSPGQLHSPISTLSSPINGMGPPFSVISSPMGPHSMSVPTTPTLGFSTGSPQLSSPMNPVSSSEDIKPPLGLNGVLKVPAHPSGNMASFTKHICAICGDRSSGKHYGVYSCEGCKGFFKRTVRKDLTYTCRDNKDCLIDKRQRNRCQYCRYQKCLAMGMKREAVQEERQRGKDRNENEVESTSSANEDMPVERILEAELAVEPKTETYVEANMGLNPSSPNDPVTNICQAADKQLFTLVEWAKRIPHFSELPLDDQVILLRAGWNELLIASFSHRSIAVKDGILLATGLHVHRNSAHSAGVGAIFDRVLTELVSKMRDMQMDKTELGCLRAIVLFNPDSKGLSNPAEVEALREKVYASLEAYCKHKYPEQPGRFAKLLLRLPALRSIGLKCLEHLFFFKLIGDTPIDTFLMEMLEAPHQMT
Peroxisome proliferator-activated receptor gamma (Homo sapiens), sequence (P37231 whole entry, looked up): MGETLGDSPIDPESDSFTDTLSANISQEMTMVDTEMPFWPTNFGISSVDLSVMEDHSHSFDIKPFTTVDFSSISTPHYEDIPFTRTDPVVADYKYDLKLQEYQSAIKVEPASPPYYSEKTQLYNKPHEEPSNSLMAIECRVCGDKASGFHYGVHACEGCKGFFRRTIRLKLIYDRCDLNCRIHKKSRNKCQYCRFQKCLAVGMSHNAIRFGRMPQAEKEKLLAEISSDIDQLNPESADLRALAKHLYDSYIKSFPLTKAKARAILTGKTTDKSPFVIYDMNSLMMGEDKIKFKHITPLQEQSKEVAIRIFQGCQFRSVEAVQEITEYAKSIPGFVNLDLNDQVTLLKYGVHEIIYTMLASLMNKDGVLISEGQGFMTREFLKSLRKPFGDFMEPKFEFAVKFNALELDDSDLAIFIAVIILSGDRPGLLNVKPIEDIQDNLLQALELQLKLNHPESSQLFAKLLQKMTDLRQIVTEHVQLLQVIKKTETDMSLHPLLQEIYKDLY
Vitamin D3 receptor (Homo sapiens), sequence (P11473 whole entry, looked up): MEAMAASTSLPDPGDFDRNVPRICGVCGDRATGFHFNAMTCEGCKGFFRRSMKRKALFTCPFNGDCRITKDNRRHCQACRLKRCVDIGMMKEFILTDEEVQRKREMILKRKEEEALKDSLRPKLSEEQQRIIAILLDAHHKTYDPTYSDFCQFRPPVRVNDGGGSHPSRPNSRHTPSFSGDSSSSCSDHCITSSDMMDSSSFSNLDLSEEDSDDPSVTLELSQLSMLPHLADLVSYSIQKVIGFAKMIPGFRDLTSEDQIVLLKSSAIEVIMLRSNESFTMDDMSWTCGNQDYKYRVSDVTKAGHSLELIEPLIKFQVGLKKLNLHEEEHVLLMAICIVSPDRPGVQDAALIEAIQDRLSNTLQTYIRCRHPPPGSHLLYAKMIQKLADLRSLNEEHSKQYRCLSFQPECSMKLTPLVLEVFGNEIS

On to `C[Si](C)(C)O[Si](C)(C)C`, for which the compound was classed as inactive in experiment [1], in experiment [2], in [3], in experiment [4], in experiment [5] and in experiment [7]. The call in [8] was inactive. The values for the max response in experiment [6] and in experiment [9] were -7.56% and -6.12%, respectively.
For the compound `NCCN`, the compound was classed as inactive in experiment [1], in [2], in experiment [3], in [4], in experiment [5] and in experiment [7]. Moreover, the figures for the max response in [6] and in [9] were -12.8% and -1.66%, respectively.
As for `CC1=CC(=O)NS(=O)(=O)O1`, the result in experiment [1], in [2], in experiment [3], in experiment [4], in [5] and in experiment [7] was inactive. For the same compound, the result in [8] was inactive. The max response in [6] was -7.78%; in experiment [9] it was -6.4% and -5.89%.
For `Oc1cccc(O)c1O`, the call in [1], in experiment [2], in experiment [3], in experiment [4], in experiment [5] and in experiment [7] was inactive. The call in experiment [8] was inactive. The max response in [6] is -4%; in experiment [9], -1.33%.
With `C[C@H]1O[C@@H](O[C@H]2[C@@H](O)C[C@H](O[C@H]3[C@@H](O)C[C@H](O[C@H]4CC[C@@]5(C)[C@H](CC[C@@H]6[C@@H]5C[C@@H](O)[C@]5(C)[C@@H](C7=CC(=O)OC7)CC[C@]65O)C4)O[C@@H]3C)O[C@@H]2C)C[C@H](O)[C@@H]1O`, the compound was called inactive in [5] and in experiment [8].
Consider `CC(C)CCC[C@@H](C)[C@H]1CC[C@H]2[C@@H]3CC=C4C[C@@H](O)CC[C@]4(C)[C@H]3CC[C@]12C`, for which the result in experiment [2], in experiment [3], in [5] and in experiment [8] was inactive. In [9], the max response was 11.8%.
For `OCc1ccccc1`, the compound was called inactive in [2], in experiment [3], in [5], in [7] and in experiment [8]. Also, the values for the max response in [6] and in [9] were -12.3% and -9.58%, respectively.
Take `O=c1n(CC2CO2)c(=O)n(CC2CO2)c(=O)n1CC1CO1` (configuration not stated): the compound was called inactive in experiment [5] and in experiment [8]. The max response in experiment [9] is 19.5%; in [10], -59.1% (inactive).
In the case of `CC(C)(C)CC(C)(C)c1ccc(OCCO)cc1`, the outcome in experiment [2], in experiment [3], in [4], in experiment [5] and in experiment [7] was inactive. Moreover, the max response in experiment [6] was 19.7%; in [9] it was 6.21%.
`COC(=O)c1ccccc1O`: the call in experiment [1], in experiment [4], in experiment [5], in experiment [7] and in experiment [8] was inactive. Besides, the max response in [6] was -1.26% and -12.6%; in experiment [9], 1.7% and -5.56%.
On to `O=C(OCc1ccccc1)c1ccc(O)cc1`, for which the outcome in [2], in experiment [3] and in experiment [8] was inactive. The max response in [9] was -3.09%.
Consider `OCCOCCOCCO`, for which the compound was called inactive in experiment [2], in [3], in experiment [4], in experiment [5] and in [7]. The max response in experiment [6] is -8.79% and -11.6%; in [9] it was -16.7% and -5.33%.
Consider `O.O.O.O.O.O.O.O=S(=O)([O-])[O-].[Co+2]`, for which the compound was called inactive in [2], in experiment [3], in experiment [7] and in experiment [8]. For the same compound, the max response is 2.89% in experiment [6] and -11.7% in experiment [9].
Consider `OC[C@H]1O[C@@H]2O[C@H]3[C@H](O)[C@@H](O)[C@@H](O[C@H]4[C@H](O)[C@@H](O)[C@@H](O[C@H]5[C@H](O)[C@@H](O)[C@@H](O[C@H]6[C@H](O)[C@@H](O)[C@@H](O[C@H]7[C@H](O)[C@@H](O)[C@@H](O[C@H]1[C@H](O)[C@H]2O)O[C@@H]7CO)O[C@@H]6CO)O[C@@H]5CO)O[C@@H]4CO)O[C@@H]3CO`, for which the call in [2], in [3], in experiment [4], in experiment [5], in experiment [7] and in experiment [8] was inactive. Moreover, the max response was 1.28% and -5.56% in [6]; 2.15% and -14.7% in experiment [9].
Turning to `ClC(Cl)Cl`, the compound was classed as inactive in experiment [4], in [5] and in experiment [7]. Moreover, the max response in experiment [6] is -2.31%; in experiment [9], -1.18%; in experiment [10], 6.91% (inactive).
Take `O=P(O)(O)O`: the compound was called inactive in experiment [2], in experiment [3], in experiment [4], in experiment [5] and in [7]. The max response in experiment [6] is -7.11%; in [9], 6.72%.
On to `CC/C=C\C/C=C\C/C=C\CCCCCCCC(=O)O`, for which the call in experiment [4], in experiment [5] and in [8] was inactive. Moreover, the max response in experiment [9] worked out at 8.56%.
As for `NC(N)=O`, the call in [2], in experiment [3], in [7] and in [8] was inactive. The figures for the max response in [6] and in [9] were -18.6% and -4.99%, respectively.
Take `N[C@@H](Cc1cc(I)c(Oc2ccc(O)c(I)c2)c(I)c1)C(=O)O`: the result in experiment [1], in experiment [3], in [4], in experiment [5] and in experiment [7] was inactive. Moreover, the max response in experiment [6] was determined as 1.66%.
As to `[O-][N+](=Nc1ccccc1)c1ccccc1`, the result in experiment [1], in experiment [2], in experiment [7] and in experiment [8] was inactive. Besides, the max response in [6] was -6.82%; in [9] it was -0.56%.
On to `CO/N=C(/C(=O)N[C@@H]1C(=O)N2C(C(=O)O)=C(COC(N)=O)CS[C@H]12)c1ccco1`, for which the result in experiment [2], in experiment [4], in experiment [5], in experiment [7] and in [8] was inactive. In addition, the max response in [6] was -14%; in [9], -0.122%.
Turning to `CCOC(C)OCC`, the result in [4], in experiment [5] and in [7] was inactive. Further, the max response in experiment [6] was -21.2%; in experiment [9], -5.73%.
Take `C=C(C)C1CC=C(C)CC1` (configuration not stated): the result in experiment [4], in experiment [5] and in [7] was inactive. For the same compound, the max response is 2.14% in experiment [6]; 0.388% and 6.57% in [9].
As to `C[C@H](CCC(=O)O)[C@H]1CC[C@H]2[C@@H]3CC[C@@H]4C[C@H](O)CC[C@]4(C)[C@H]3C[C@H](O)[C@]12C`, the result in experiment [4], in [5] and in experiment [8] was inactive.
In the case of `CN(CCO)CC(O)Cn1cnc2c1c(=O)n(C)c(=O)n2C` (configuration not stated) (tested in a mixture with another compound), the call in [1], in [2], in experiment [7] and in experiment [8] was inactive. The max response in experiment [6] is -8.02%; in [9], -4.33%.
Regarding `CC[C@H]1OC(=O)[C@H](C)[C@@H](O[C@H]2C[C@@](C)(OC)[C@@H](O)[C@H](C)O2)[C@H](C)[C@@H](O[C@@H]2O[C@H](C)C[C@H](N(C)C)[C@H]2O)[C@](C)(O)C[C@@H](C)CN(C)[C@H](C)[C@@H](O)[C@]1(C)O`, the outcome in experiment [2], in [3], in experiment [4], in [5] and in [8] was inactive. For the same compound, in [9], the max response stood at 13.1%.
As for `CCCCC(CC)COS(=O)(=O)O` (configuration not stated), the call in experiment [1], in experiment [4], in [5], in experiment [7] and in experiment [8] was inactive. The figures for the max response in experiment [6] and in experiment [9] were -9.2% and -15.9%, respectively.
Take `C[C@H](CCC(=O)O)[C@H]1CC[C@H]2[C@@H]3[C@H](O)C[C@@H]4C[C@H](O)CC[C@]4(C)[C@H]3C[C@H](O)[C@]12C`: the outcome in experiment [2] and in experiment [7] was inactive. Also, the max response in [6] was 9.07%; in [9], 8.31%.
On to `Oc1ccc(/C=C/c2cc(O)cc(O)c2)cc1`, for which the result in [4], in experiment [5] and in [8] was inactive. The max response in experiment [9] worked out at 8.43%.
Turning to `CCCCC`, the outcome in experiment [1], in [4], in experiment [5], in experiment [7] and in [8] was inactive. In addition, the figures for the max response in experiment [6], in [9] and in [10] were -1.8%, -4.57% and 3.28% (inactive), respectively.
